# Bioassay records as filed in PubChem.
# ADAM17 inh: ADAM17 inhibitors, primary screen, biochemical, QFRET; inhibition, % at 6.95 µM; recombinant ADAM17, EDANS/DABCYL FRET peptide cleavage; 370,000 tested, 0.83% active; AID 720648, 2013;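 active means inhibition above the mean of compounds lying between control limits plus 3 SD, set per campaign, cut at about 8.5% in these data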;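 further: 0% = DMSO-only wells as the low control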
# Rce1 inh: yeast Rce1p protease inhibitors, primary screen, biochemical, fluorescence, cell-free homogeneous; calls only; CAAX prenyl protease 2 (Saccharomyces cerevisiae (strain ATCC 204508 / S288c)), Q03530; 290,000 tested, 0.27% active; yeast membranes, quenched prenylated peptide cleavage fluorescence;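 active means fall in fluorescence gain of 50% or more versus controls, with final raw signal at or below 3038400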;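 further: plate controls were neutral control wells for no effect and wells lacking membranes for full effect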
# ADAM10 inh: human ADAM10 inhibitors, primary screen, biochemical, QFRET, HTS; 370,000 tested, 0.62% active; recombinant ADAM10, EDANS/DABCYL FRET peptide cleavage, 3 h; inhibition, % at 7 µM; Disintegrin and metalloproteinase domain-containing protein 10 (Homo sapiens), O14672; AID 720582, 2013;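 active means inhibition above a per-campaign cutoff equal to the mean of compounds falling between control-based bounds plus 3 SD, cut at about 20% in these data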;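 further: 0% = DMSO wells while the 100% control is not disclosed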
# PLC-gamma1 inh: PLC-gamma1 enzyme inhibitors, primary screen, biochemical, fluorescence, purified enzyme | 1-phosphatidylinositol 4,5-bisphosphate phosphodiesterase gamma-1 (Homo sapiens), P19174 | fluorogenic substrate | inhibition, % at 12.2 µM | 370,000 tested, 0.84% active | AID 720700, 2013; in the data active means inhibition above about 9.5%
# Target sequence (P19174 whole entry, looked up): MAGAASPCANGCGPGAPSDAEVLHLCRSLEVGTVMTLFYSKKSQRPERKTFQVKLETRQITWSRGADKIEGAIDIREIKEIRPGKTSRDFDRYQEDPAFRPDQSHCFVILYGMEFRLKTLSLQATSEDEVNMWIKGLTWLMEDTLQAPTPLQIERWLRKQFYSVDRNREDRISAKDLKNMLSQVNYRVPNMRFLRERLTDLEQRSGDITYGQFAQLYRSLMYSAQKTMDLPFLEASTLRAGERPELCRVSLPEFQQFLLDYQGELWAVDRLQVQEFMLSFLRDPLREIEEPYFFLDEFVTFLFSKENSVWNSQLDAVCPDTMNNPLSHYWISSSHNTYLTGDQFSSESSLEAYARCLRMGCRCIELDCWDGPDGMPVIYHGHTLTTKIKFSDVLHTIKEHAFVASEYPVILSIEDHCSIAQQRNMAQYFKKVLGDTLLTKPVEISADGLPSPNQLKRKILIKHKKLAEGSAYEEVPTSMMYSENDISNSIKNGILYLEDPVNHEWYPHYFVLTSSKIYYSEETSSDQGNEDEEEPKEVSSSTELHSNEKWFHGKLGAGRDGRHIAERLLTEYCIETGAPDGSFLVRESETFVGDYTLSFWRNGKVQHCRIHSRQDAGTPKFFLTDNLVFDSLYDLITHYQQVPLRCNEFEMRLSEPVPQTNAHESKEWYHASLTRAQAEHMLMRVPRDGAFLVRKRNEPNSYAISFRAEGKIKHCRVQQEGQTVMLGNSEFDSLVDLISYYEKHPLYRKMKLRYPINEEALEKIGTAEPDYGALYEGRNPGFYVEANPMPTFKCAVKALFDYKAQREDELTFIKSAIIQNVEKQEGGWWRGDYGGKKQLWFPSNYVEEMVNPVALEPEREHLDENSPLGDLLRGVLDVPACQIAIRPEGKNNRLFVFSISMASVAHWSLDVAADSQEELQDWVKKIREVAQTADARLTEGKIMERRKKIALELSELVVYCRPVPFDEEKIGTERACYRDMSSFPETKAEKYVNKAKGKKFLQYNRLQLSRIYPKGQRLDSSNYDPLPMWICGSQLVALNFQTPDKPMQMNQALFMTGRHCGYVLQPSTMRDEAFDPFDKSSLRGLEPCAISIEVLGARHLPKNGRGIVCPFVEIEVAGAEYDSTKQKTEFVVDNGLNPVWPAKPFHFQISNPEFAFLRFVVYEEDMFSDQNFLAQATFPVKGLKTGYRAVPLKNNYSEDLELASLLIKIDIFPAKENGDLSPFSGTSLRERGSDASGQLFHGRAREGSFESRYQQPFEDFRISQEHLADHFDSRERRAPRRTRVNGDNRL
# PLC-beta3 inh: human PLC-beta3 inhibitors, primary screen, biochemical, fluorescence; Purified PLC-beta3, fluorogenic substrate; AID 720704, 2013; 370,000 tested, 0.18% active; inhibition, % at 12.2 µM; in the data active means inhibition above about 11%;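 further: 0% = median of compound wells on plate and 100% = full blocker control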
# * = called active by the depositor; i = inactive; . = not tested or not shown; + = active, no number. Sampled rows, rich in hits. Any-hit rate of the full collection: about 2.1%.
SMILES,ADAM17 inh,Rce1 inh,ADAM10 inh,PLC-gamma1 inh,PLC-beta3 inh
CCOC(=O)c1c(NC(C)=O)sc2c(OCC(O)CNC(C)(C)C)c(Br)ccc12 (configuration not stated),-22.7,i,-83.8,-15.9,-13.4
CCCCn1c(=O)[nH]c(=O)c2c1nc(-c1ccc(OC)c(Br)c1)n2CC(C)C,-1.9,+,0.0,-0.2,-2.3
N#Cc1c(N)nc2c(c1-c1ccccc1)CCC2,-379.1,.,i,-313.0,-335.0
C=CCOc1ccc(-c2n[nH]c(=S)o2)cc1,-12.3,+,-25.3,-16.1,-33.6
COc1cccc(NC(=O)c2cccc(N3C(=O)C4C5C=CC(C5)C4C3=O)c2)c1 (configuration not stated),-1.3,i,5.6,1.8,-5.7
CC(C)N1CCN(S(=O)(=O)c2ccc3ccccc3c2)CC1,1.3,+,6.2,4.3,-2.2
CC[C@]1(c2ccc(C)cc2)C(=O)N(C(=O)OC(C)C)N1C(=O)OC(C)C,0.3,.,2.9,1.8,1.9
O=C(NCCc1ccc(Cl)cc1)C1CCN(S(=O)(=O)c2cccs2)CC1,-2.8,i,1.9,-0.6,2.8
Cc1cccc(OCCN2C(=O)C(=O)c3cc(C)ccc32)c1,-1.3,+,0.2,0.2,-7.9
Cc1ccc(N(C)C(=O)c2ccc(CNc3c(N4CCC(C)CC4)c(=O)c3=O)cc2)cc1,0.0,i,2.7,1.5,-1.2
CCCCCCCSc1ncnc2[nH]ncc12,12.0*,.,19.4,-1.0,5.7
CC(=O)Nc1ccc(NC2=C/C(=N/S(=O)(=O)c3cccs3)c3ccccc3C2=O)cc1,1.8,.,7.1,11.4*,7.1
Cc1cc(C)c(S(=O)(=O)/N=C2/C=C(Sc3ncn[nH]3)C(=O)c3ccccc32)cc1C,1.8,.,1.4,11.8*,-3.9
CC(C)(CNc1ccc(C(F)(F)F)cc1[N+](=O)[O-])N1CCOCC1,1.1,i,5.9,1.6,-0.7
COc1ccc(S(=O)(=O)/N=C2\C=C(Nc3ccc(O)cc3)C(=O)c3ccccc32)cc1,7.2,i,19.8,18.0*,3.7
COc1ccc(NC(=O)c2ccc3c(c2)NC(=O)CS3)cc1S(=O)(=O)Nc1ccc(Br)cc1,1.1,i,12.7,0.2,-0.2
COC(=O)[C@]12C[C@H](CC(=O)N3CCCCC3)C(=O)N(Cc3cccc4ccccc34)C1=C[C@H](C1CCCC1)O[C@@H]2C,4.0,.,9.2,1.8,1.8
CS(=O)(=O)Nc1ccccc1C(=O)NC1CC2CCC1C2 (configuration not stated),-50.3,+,-212.0,-25.1,-35.5
CCOC(=O)[C@]12CCCCC/C=C\1N(Cc1ccc(OC)cc1)C(=O)[C@H]2CC(=O)NCCCCc1ccccc1,8.5,.,17.3,1.7,7.2
C/C=C(/C)C(=O)O[C@H]1[C@@H](O)c2c(ccc3ccc(=O)oc23)OC1(C)C,-91.3,+,-315.0,-19.0,-33.4
O=C(O)C1CCN(C(=O)c2cccc3ccccc23)CC1,-3.8,i,-1.8,0.1,-8.4
CCCOc1ccccc1Cn1c(=O)oc2ccc(C)cc21,-1.9,i,0.8,-0.8,0.2
CN1CC(C(=O)O)Cc2c1ccc1ccccc21 (configuration not stated),-319.0,+,i,-154.3,-225.4
COc1ccc(S(=O)(=O)NCC2CCCO2)cc1NC(=O)c1ccccc1F (configuration not stated),-3.6,+,-6.1,0.8,-4.2
C=CCn1c(COc2ccc3c(c2)CCCC3)nnc1SCC(=O)Nc1cccc(SC)c1,15.9*,i,31.0*,-2.2,0.0
Cc1nc(NC(=O)C2CC2)sc1C(=O)Nc1ccccc1,1.5,i,7.0,0.1,-2.6
COc1ccc(-c2oc3ccc(N4CCOCC4)cc3c2/C=C/c2ccc(OC)c(OC)c2)cc1,-69.8,+,-262.9,i,i
CC(=O)Nc1ccc(CN(C)c2c(C)nc3ccc(C(=O)N4CCN(C(=O)c5ccco5)CC4)cn23)cc1,-1.0,.,-4.7,-0.9,3.4
c1ccc(C[C@H]2CN=C(Nc3ccccc3)N2CCC2CCCC2)cc1,4.9,.,1.0,10.2*,7.5
